Here are results for 18 compounds from PubChem BioAssay.

Molecules are shown by their SMILES. Unmarked numbers belong to inactive results. For part of these data: Potency and affinity values are given separately. Active and inactive are the calls of the source. Unless noted, how the calls were made is not given here.

Usually inhibition stands for the drop in the measured response relative to a control, in per cent.

Experiment [1] is described as follows: antimalarial activity against Dd2 strain (AID 2302;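 active means growth inhibition above 50% at the single 2 µM test dose, taken to imply half-maximal potency below 2 µM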;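 further: 0% = DMSO untreated growth and 100% = chloroquine plus artemisinin killed control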). The following applies: P. falciparum Dd2 in RBCs, LDH growth readout, 72 h; at 2 µM; hits give high values.
Experiment [2] is described as follows: HepG2 cytotoxicity, primary screen, cytotoxicity control for P. falciparum antimalarial project, cell-based, ATP luminescence (AID 2303;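 active means inhibition above 50%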;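 further: 0% = DMSO wells and 100% = digitonin-killed cells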). The following applies: HepG2 viability, 24-48 h, at 10 µM, hits give high values.
In experiment [3] the target is L-lactate dehydrogenase (Plasmodium falciparum (isolate CDC / Honduras)) (UniProt Q27743). Nature of the experiment: PfLDH activity inhibition – cell lysate, 3D7 strain, counter-screen for P. falciparum growth inhibition project (AID 2304).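 Further: 0% = vehicle and 100% = reference inhibitor.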 Conditions: P. falciparum 3D7 crude extract, LDH APAD/NBT absorbance; at 2 µM; hits give high values. In general terms: The purpose of a counterscreen is to sort out artefacts and off-target activity.

Experiment [4] in a line: inhibition of 3D7 malaria parasite growth – strain 3D7 (AID 2306).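 Further: 0% = DMSO wells and 100% = chloroquine plus artemisinin control wells.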 Conditions: P. falciparum 3D7 erythrocytic growth, LDH absorbance, 72 h; at 2 µM; hits give high values.
The target in experiment [5] is Calcium-dependent protein kinase 1 (Plasmodium falciparum (isolate 3D7)) (UniProt P62344). The experiment in a line: PfCDPK1 kinase inhibitors, biochemical, TCAMS library (AID 1159585; cut-off not given, nearly all actives have IC50 up to about 0.98 µM;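 further: inhibitors leave more ATP so luminescence rises with inhibition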). The following applies: recombinant PfCDPK1, Kinase-Glo ATP depletion luminescence. On the technique in general: Kinase-Glo reads ATP consumption through a luciferase reaction.
For experiment [6], the target named is Plasmodium falciparum protein kinase 6 (PK6, PF3D7_1337100) (UniProt Q8IDW1). The experiment in a line: PfPK6 kinase inhibitors, biochemical, TCAMS library (AID 1159586). Conditions: recombinant PfPK6, Kinase-Glo ATP depletion luminescence.
Experiment [7] deals with Protein kinase 7 (PK7), Plasmodium falciparum 3D7 (PF3D7_0213400) (UniProt Q7YTF7). The experiment in a line: inhibition of Plasmodium PK7 catalytic activity – biochemical, TCAMS antimalarial set, Kinase-Glo luminescence (AID 1159587). The following applies: recombinant PfPK7, Kinase-Glo ATP depletion luminescence.
Experiment [8] deals with Calcium-dependent protein kinase 4 (Plasmodium falciparum (isolate 3D7)) (UniProt Q8IBS5). The experiment in a line: PfCDPK4 kinase inhibitors, biochemical, TCAMS library (AID 1159588; cut-off not given, nearly all actives have IC50 up to about 0.91 µM). Conditions: recombinant PfCDPK4, Kinase-Glo ATP depletion luminescence.
Chain of Calcium-dependent protein kinase 4 (Plasmodium falciparum (isolate 3D7)) (Q8IBS5 whole entry, looked up): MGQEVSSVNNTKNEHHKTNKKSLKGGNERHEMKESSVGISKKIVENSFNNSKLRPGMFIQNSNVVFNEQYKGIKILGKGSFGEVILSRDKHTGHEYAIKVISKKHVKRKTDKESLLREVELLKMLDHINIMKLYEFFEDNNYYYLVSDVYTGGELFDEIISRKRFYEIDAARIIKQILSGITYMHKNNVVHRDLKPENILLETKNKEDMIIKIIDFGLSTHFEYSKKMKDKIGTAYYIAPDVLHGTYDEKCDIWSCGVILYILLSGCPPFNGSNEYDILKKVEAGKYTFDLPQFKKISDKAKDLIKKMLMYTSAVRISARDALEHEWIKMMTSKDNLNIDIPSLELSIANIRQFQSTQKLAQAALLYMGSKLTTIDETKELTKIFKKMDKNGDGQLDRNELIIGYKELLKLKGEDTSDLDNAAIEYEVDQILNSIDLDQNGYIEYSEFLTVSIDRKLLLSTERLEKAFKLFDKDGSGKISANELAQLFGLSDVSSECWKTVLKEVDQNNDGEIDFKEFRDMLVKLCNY

Chain of Calcium-dependent protein kinase 1 (Plasmodium falciparum (isolate 3D7)) (P62344 whole entry, looked up): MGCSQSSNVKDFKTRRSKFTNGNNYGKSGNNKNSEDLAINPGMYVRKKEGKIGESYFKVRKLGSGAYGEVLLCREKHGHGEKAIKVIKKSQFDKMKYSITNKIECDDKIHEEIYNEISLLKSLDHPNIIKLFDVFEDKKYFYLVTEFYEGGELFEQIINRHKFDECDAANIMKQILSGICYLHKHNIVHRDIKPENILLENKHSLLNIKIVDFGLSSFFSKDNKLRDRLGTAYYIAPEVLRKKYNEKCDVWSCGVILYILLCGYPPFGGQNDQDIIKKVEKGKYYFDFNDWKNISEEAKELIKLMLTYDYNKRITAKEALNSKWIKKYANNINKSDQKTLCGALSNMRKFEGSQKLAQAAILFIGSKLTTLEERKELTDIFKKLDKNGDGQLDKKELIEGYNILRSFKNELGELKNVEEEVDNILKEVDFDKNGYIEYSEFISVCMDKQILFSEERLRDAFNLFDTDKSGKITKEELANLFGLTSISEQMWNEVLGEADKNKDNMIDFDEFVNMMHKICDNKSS
Chain of Plasmodium falciparum protein kinase 6 (PK6, PF3D7_1337100) (Q8IDW1 1-305): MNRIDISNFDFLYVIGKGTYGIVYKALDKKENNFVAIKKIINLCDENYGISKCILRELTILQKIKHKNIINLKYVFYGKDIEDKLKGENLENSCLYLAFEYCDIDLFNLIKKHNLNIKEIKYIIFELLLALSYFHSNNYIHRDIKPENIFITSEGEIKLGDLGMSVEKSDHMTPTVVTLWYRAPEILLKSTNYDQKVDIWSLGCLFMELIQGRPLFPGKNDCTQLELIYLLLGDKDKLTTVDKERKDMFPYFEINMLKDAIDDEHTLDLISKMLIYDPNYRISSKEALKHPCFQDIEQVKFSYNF
Chain of L-lactate dehydrogenase (Plasmodium falciparum (isolate CDC / Honduras)) (Q27743 whole entry, looked up): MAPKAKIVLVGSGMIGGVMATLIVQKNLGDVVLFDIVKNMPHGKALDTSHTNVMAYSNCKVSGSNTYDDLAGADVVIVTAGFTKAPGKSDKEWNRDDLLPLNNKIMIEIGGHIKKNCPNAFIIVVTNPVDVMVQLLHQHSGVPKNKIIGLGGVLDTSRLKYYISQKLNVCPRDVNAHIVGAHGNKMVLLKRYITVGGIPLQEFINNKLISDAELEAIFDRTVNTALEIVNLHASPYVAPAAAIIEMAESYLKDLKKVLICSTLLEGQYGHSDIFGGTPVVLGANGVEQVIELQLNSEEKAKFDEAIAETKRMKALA
Chain of Protein kinase 7 (PK7), Plasmodium falciparum 3D7 (PF3D7_0213400) (Q7YTF7 1-343): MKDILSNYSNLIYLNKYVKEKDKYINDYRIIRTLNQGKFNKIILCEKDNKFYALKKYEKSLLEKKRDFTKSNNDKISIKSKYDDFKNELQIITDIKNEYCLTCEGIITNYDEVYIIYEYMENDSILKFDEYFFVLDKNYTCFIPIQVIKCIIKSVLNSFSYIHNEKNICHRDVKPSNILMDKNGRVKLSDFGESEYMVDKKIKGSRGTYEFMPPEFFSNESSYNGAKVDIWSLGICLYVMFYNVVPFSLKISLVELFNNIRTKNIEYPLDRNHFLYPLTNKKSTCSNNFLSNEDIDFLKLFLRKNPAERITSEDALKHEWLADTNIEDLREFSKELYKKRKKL

In the case of `Cc1ccccc1C1CCN(C2CCC(NC(=O)c3ccc(-c4ccccc4F)o3)CC2)CC1` (centres undefined), the figures for the growth inhibition in experiment [1] and in experiment [4] were 66% (active) and 99% (active), respectively. For the same compound, the inhibition in experiment [2] was 42%; in experiment [3] it was 1%. The outcome in experiment [5], in experiment [6], in experiment [7] and in experiment [8] was inactive.

`COc1c(C2CCN(CCCCNC(=O)c3ccc(-c4ccc(C#N)cc4)cc3)CC2)cc(Cl)c2c1CCCC2`: the growth inhibition in experiment [1] is 59% (active); in experiment [4] it was 93% (active). Moreover, the results for the inhibition in experiment [2] and in experiment [3] were 45% and 0%, respectively. The result in experiment [5], in experiment [6], in experiment [7] and in experiment [8] was inactive.

Consider `CCCOc1ccccc1C(=O)Nc1nonc1-c1ccc(OCC)c(OCC)c1`, for which the growth inhibition in experiment [1] is 89% (active); in experiment [4] it was 99% (active). The figures for the inhibition in experiment [2] and in experiment [3] were 46% and -4%, respectively. Moreover, the outcome in experiment [5], in experiment [6], in experiment [7] and in experiment [8] was inactive.

Take `Clc1ccc2c(NN=Cc3ccccc3)ccnc2c1`: the growth inhibition is 94% (active) in experiment [1] and 100% (active) in experiment [4]. For the same compound, the figures for the inhibition in experiment [2] and in experiment [3] were -6% and -3%, respectively. The outcome in experiment [5], in experiment [6], in experiment [7] and in experiment [8] was inactive.

`Cc1cc(N[C@@H](Cc2ccccc2)C(=O)NCCCOC(C)C)nc(NCCc2ccc(F)cc2)n1`: the growth inhibition was 36% in experiment [1] and 101% (active) in experiment [4]. Moreover, the inhibition is 15% in experiment [2] and 0% in experiment [3]. For the same compound, the result in experiment [5], in experiment [6], in experiment [7] and in experiment [8] was inactive.

As for `Cc1cccc2[nH]c(-c3ccc(-c4ccc(CN5CCN(c6ccncc6)CC5)cc4)cc3)nc12`, the growth inhibition in experiment [1] was 100% (active); in experiment [4] it was 102% (active). In addition, the inhibition was 98% (active) in experiment [2] and 3% in experiment [3]. Moreover, the result in experiment [5], in experiment [6], in experiment [7] and in experiment [8] was inactive.

With `CN(C)CCCNc1c2ccccc2nc2ccccc12`, the growth inhibition in experiment [1] is 4%; in experiment [4], 91% (active). Besides, the figures for the inhibition in experiment [2] and in experiment [3] were 31% and -3%, respectively. Further, the outcome in experiment [5], in experiment [6], in experiment [7] and in experiment [8] was inactive.

Consider `O=C(NCC1CCC(CNCCCc2ccccc2)CC1)Nc1ccc(Cl)c(Cl)c1` (centres undefined), for which the values for the growth inhibition in experiment [1] and in experiment [4] were 2% and 99% (active), respectively. Further, the inhibition in experiment [2] was 26%; in experiment [3], -6%. Further, the result in experiment [5], in experiment [6], in experiment [7] and in experiment [8] was inactive.

Consider `c1ccc2[nH]c(CN(Cc3nc4ccccc4[nH]3)Cc3nc4ccccc4[nH]3)nc2c1`, for which the growth inhibition is 86% (active) in experiment [1] and 81% (active) in experiment [4]. The figures for the inhibition in experiment [2] and in experiment [3] were 39% and -2%, respectively. Besides, the outcome in experiment [5], in experiment [6], in experiment [7] and in experiment [8] was inactive.

With `Cc1cc(N[C@@H](Cc2ccccc2)C(=O)NCc2cccc(F)c2)nc(NCCc2cccnc2)n1`, the figures for the growth inhibition in experiment [1] and in experiment [4] were 40% and 92% (active), respectively. Moreover, the inhibition is 18% in experiment [2] and -2% in experiment [3]. The result in experiment [5], in experiment [6], in experiment [7] and in experiment [8] was inactive.

For the compound `Cc1cc(N2CCCC2)nc(Nc2ccc(NC(=O)c3ccco3)cc2)n1`, the values for the growth inhibition in experiment [1] and in experiment [4] were 43% and 100% (active), respectively. Besides, the inhibition in experiment [2] was 23%; in experiment [3], -3%. Besides, the outcome in experiment [5], in experiment [6], in experiment [7] and in experiment [8] was inactive.

In the case of `CCc1c(CCNCCc2cccc(CCNCCc3ccc(OC)c(OC)c3CC)c2)ccc(OC)c1OC`, the results for the growth inhibition in experiment [1] and in experiment [4] were 67% (active) and 81% (active), respectively. Moreover, the inhibition in experiment [2] was 100% (active); in experiment [3], -6%. The result in experiment [5], in experiment [6], in experiment [7] and in experiment [8] was inactive.

As to `Cc1nc(-c2nc(NCc3ccc4c(c3)OCO4)ncc2-c2ccsc2)sc1C`, the growth inhibition in experiment [1] was 77% (active); in experiment [4], 97% (active). The figures for the inhibition in experiment [2] and in experiment [3] were 7% and -6%, respectively. Further, the outcome in experiment [5], in experiment [6], in experiment [7] and in experiment [8] was inactive.

Turning to `CCN(CCCN1CCCCC1)c1cc(C)nc(Nc2ccc(C)cc2Br)n1`, the growth inhibition is 27% in experiment [1] and 95% (active) in experiment [4]. The inhibition was 49% in experiment [2] and 3% in experiment [3]. For the same compound, the outcome in experiment [5], in experiment [6], in experiment [7] and in experiment [8] was inactive.

With `CCOc1ccccc1NC(=O)C(Sc1nc(C)cc(C)c1C#N)c1ccccc1` (centres undefined), the values for the growth inhibition in experiment [1] and in experiment [4] were 98% (active) and 99% (active), respectively. Further, the inhibition in experiment [2] was -1%; in experiment [3] it was -3%. The result in experiment [5], in experiment [6], in experiment [7] and in experiment [8] was inactive.

Take `CCC(C)OC(=O)C1=C(C)NC2=C(C(=O)CC(c3ccc(OC)c(OC)c3)C2)C1c1ccc(O)cc1` (centres undefined): the figures for the growth inhibition in experiment [1] and in experiment [4] were 97% (active) and 101% (active), respectively. For the same compound, the inhibition in experiment [2] was 3%; in experiment [3], 6%. The result in experiment [5], in experiment [6], in experiment [7] and in experiment [8] was inactive.

Take `CN1CCN(c2nsc3ccc(-c4ccc(NC(=O)Nc5cc(C(F)(F)F)ccc5F)cc4)cc23)CC1`: the growth inhibition was 64% (active) in experiment [1] and 99% (active) in experiment [4]. Further, the inhibition in experiment [2] was 100% (active); in experiment [3], -3%. The result in experiment [5], in experiment [6], in experiment [7] and in experiment [8] was inactive.

In the case of `NCc1cccc(-c2ccc(CNC3CCN(Cc4ccccc4)CC3)cc2)c1`, the values for the growth inhibition in experiment [1] and in experiment [4] were 3% and 95% (active), respectively. The inhibition in experiment [2] is 2%; in experiment [3], 0%. In addition, the outcome in experiment [5], in experiment [6], in experiment [7] and in experiment [8] was inactive.
